# Test results from PubChem BioAssay AID743093 (The Scripps Research Institute Molecular Screening Center, 2013).
# Screen size: about 150,000 compounds; about 100 (0.067%) were called active.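 How the source made its calls: active means inhibition above the mean plus 3 SD of compounds within the control limits, set per campaign (cut at about 38% in these data); inactive means the rest.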 The entries come from a sample that favours actives as a whole.
# Assay: late stage P. falciparum gametocyte viability inhibitors, primary screen, ATP luminescence, HTS (AID 743093);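 further: 0% = DMSO wells and 100% = medium only without gametocytes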
# Settings: P. falciparum stage V gametocytes, 24 h, at 10.9 µM, stronger effect = higher value
row,SMILES,inhibition
1,COc1ccc(CN(Cc2ccc(OC)cc2)C(=O)c2cccs2)cc1,2.88% (inactive)
2,C/C(=N/NC(=O)CN1CCN(S(=O)(=O)c2ccc(Br)cc2)CC1)c1ccncc1,-12.4% (inactive)
3,COc1ccc(S(=O)(=O)NCCCc2ccccc2)cc1,-6.3% (inactive)
4,COc1ccc(CCN2C(=O)C(C)=C(C)C2=O)cc1OC,-7.13% (inactive)
5,Cn1cc(CN2CCC(C(O)CCc3ccccc3)CC2)c(-c2ccccc2F)n1 (stereo not given),9.2% (inactive)
6,O=C(CNc1ccc(F)cc1F)NC(=O)NCc1ccco1,-14.3% (inactive)
7,O=C(CCCCO)c1ccc(O)c(Cl)c1,-2.03% (inactive)
8,CC1CCC(CN2CCN=C2N(C)C)CC1 (stereo not given),-5.33% (inactive)
9,COc1cccc(CNc2ncc(-c3ccccc3)n2C)c1,-4.96% (inactive)
10,COc1ccc(N2CCN(C(=O)c3cccs3)CC2)cc1,-16.6% (inactive)
11,O=C(C1CCC1)N1CCN(c2ccccc2)CC1,10.5% (inactive)
12,O=C(O)c1ccccc1C(=O)Nc1nc(-c2ccccc2)cs1,3.62% (inactive)
13,Cc1cc(N/N=C\c2ccc(Br)cc2)nc(-n2nc(C)cc2C)n1,-0.66% (inactive)
14,FC(F)(F)c1ccc2c3n(nc2c1)CCN=C3c1ccc(Cl)cc1,6.57% (inactive)
15,COc1ccc(N(CC(=O)Nc2cccc3ccccc23)S(C)(=O)=O)c(OC)c1,7.84% (inactive)
16,Cc1cc(F)ccc1N1CCC(N2CCN(C)C(CCO)C2)CC1 (stereo not given),-11.3% (inactive)
17,COc1cc(OC)c(C(=S)N2CCCC2)cc1OC,-6.55% (inactive)
18,CN(c1ccc(OCC(=O)NC2=NCCS2)cc1)S(=O)(=O)c1ccc(F)cc1,-8.94% (inactive)
19,CCn1c(SCC(=O)N/N=C/c2ccncc2)nc2ccccc21,-15.2% (inactive)
20,CCOc1cc(C)ccc1OCc1nnc(SCC(=O)Nc2cccc(C(=O)O)c2)n1-c1ccccc1,15.6% (inactive)
21,O=C(O)CCC(=O)N(Cc1ccccc1)Cc1ccccc1,-4.24% (inactive)
22,N#C/C(=C\c1ccc(-c2cccc([N+](=O)[O-])c2)o1)C(=O)NCCN1CCOCC1,-28.5% (inactive)
23,Cc1cccc(NC(=O)C(C)SCc2ccccc2)c1 (stereo not given),-2.36% (inactive)
24,CCN1C(=S)N[C@@H](CCc2ccccc2)[C@H](C(=O)OC)[C@H]1C,12.5% (inactive)
25,COc1ccccc1-n1c(SCC(=O)O)nc2sc3c(c2c1=O)CCC3,-0.96% (inactive)
